Assay results reported in PubChem BioAssay AID1745849 (National Center for Advancing Translational Sciences (NCATS), 2022).
Among all 2,100 compounds or so, about 320 (15%) were called active. Not shown: some 52% with an inconclusive outcome. The list shows a part of the results. Unmarked numbers belong to inactive results. Calls come from the whole dose curve; as a rule, active = well fitted cell-killing curve with a large enough effect; inconclusive = small, poorly fitted or top-dose-only effect, or effect the other way; inactive = flat fitted curve, though single readings scatter.

Test: Viability Counterscreen for CMV-Luciferase Assay of Inhibitors of ATXN expression; note: nearly all actives have a fitted effect of over 55% in size
Conditions: HEK-293 CMV-luciferase cells viability, protease fluorescence, 24 h; activity change, negative = cytotoxicity: at the top concentration
Description: PI: Daniel Scoles Ph.D. University of Utah School of Medicine, Salt Lake City, Utah MLPCN Grant: NS073009 Spinocerebellar ataxia type 2 (SCA2) is a multisystem neurodegenerative disease caused by a dominantly acting mutation leading to expansion of a polyQ domain in the ataxin-2 protein (ATXN2). SCA2 patients develop progressive ataxia and later lose function in other neuronal systems. Prominent parkinsonian signs develop in some patients. Like many neurodegenerative disorders, no symptomatic or disease-modifying treatments are known. The primary objective of the proposed research is to identify compounds inhibiting ATXN2 expression and to test them for efficacy in SCA2 mouse models. We have developed a cell-based assay paired with an in vivo mouse model using identical luciferase expression constructs. This approach takes advantage of an ATXN2-luciferase transgene, with the luciferase gene flanked by the upstream and downstream portions of the ATXN2 gene. Here we describe a 5-7 dose quantitative high thoroughput screen (qHTS) for compounds lowering ATXN2 expression. We screened the NIH Molecular Libraries Small Molecule Repository (MLSMR) and NCGC's mechanistically annotated (MIPE) and drug repurposing (NPC) collections of compounds for lowering expression of an ATXN2-luciferase reporter in HEK-293 cells. The assay is a multiplexed cell viability assay to ensure target reduction in the absence of cytotoxicity. Secondary qHTS assays included a CMV-luciferase reporter expressed in HEK-293 cells as well as a biochemical assay using recombinant luciferase to detect inhibitors of the reporter enzyme. Compounds that inhibit ATXN2 expression but is not cytotoxic were selected for confirmatory and secondary screens.
PROTOCOL TABLE (as described by Inglese J, Shamu CE and Guy RK. 2007) SEQUENCE No. (e.g., 1, 2, 3, etc.); […] (e.g., Cells, Incubation, Reagent, etc.); VALUE; DESCRIPTION. 1; Cells; 4 uL; white, solid bottom, 1536-well Greiner assay plate. 2; Incubation; 2 hr; 37 degree C in 5% humidified CO2. 3; Compounds; 23 nL; Kalypsis pintool (Wako USA) equipped with a 1536-well pin head. 4; Incubation; 24 hr; 37 degree C in 5% humidfified CO2. 5; Reagent; 1 uL; Gly-Phe-7-Amino-4-trifluoromethylcoumarin. 6; Incubation; 30 min; 37 degree C in 5% humidfified CO2. 7; Detection; Fluorescence; Viewlux plate reader (PerkinElmer). 8; Reagent; 3 uL; SteadyGlo luciferase solution (Promega). 9; Incubation; 5 min; room temperature. 10; Detection; Luminescence; ViewLux plate reader (PerkinElmer). NOTES (numbers refer to Sequence numbers above) 1. HEK-293 cells expressing CMV-luciferase reporter (designated as SC cells) were suspended in phenol-red free DMEM and dispensed in assay plates using a Multidrop Combi dispenser (Thermo Fisher Scientific). 2. Assay plates were incubated. Evaporation was prevented by covering assay plates with metal lids containing holes to allow gas diffusion. 3. Compounds were added in a dose response manner with the final concentrations of 57, 11.4, 2.28, 0.46, 0.091, 0.018, 0.0037 uM. Vehicle-only plates, with DMSO being pin-transferred to columns 5-48, were inserted uniformly at the beginning and the end of each library to monitor and record any shifts in assay performance. 5. 125 uM Gly-Phe-7-Amino-4-trifluoromethylcoumarin (MP Biomedicals) working concentration was used at a final concentration of 25 uM. 7. To assess cell viability; the assay plates were read using the ViewLux high-throughput CCD imager (PerkinElmer), wherein single end-point fluorescence measurement was acquired (excitation 405/10; emission 540/25 nm). 8. Detection reagent SteadyGlo Luciferase (Promega) was added to the assay plate. 10. Luminescence is then measured on the ViewLux imager equipped with a clear emission filter using a 2 sec exposure. […]
% is set by controls: 0 for no effect and ±100 for the full control effect; potency is the fitted concentration of half-maximal effect.

SMILES	activity change, negative = cytotoxicity	Potency
CCc1ccc(/C=C/C(=O)c2cc(Br)ccc(=O)c2O)cc1		28.2 µM (active)
COc1ccc(Cl)cc1S(=O)(=O)N1CCN(C(=O)c2n[nH]c(=O)c3ccccc23)CC1	-12.8%	
O=C1CCCC(O)=C1C=NCc1ccccc1	6.84%	
CN1CCN(C2Cc3cc(Cl)ccc3Sc3cc(F)ccc32)CC1 (centres undefined)	-18.4%	
CN(C)CCNc1ncnc2c1ncn2[C@H]1CN(Cc2ccc(-c3ccccc3)cc2)C[C@@H](CO)O1	-5.63% [at 57.5 µM]	
COC(=O)c1c(NC(=O)c2ccc([N+](=O)[O-])o2)sc2c1CCN(C(C)C)C2		15.8 µM (active)
CC(C)N(Cc1ccccc1)C(=O)/C=C/c1ccccc1[N+](=O)[O-]	-9.06% [at 57.5 µM]	
CCc1nnc(NC(=O)c2ccc(S(=O)(=O)N(C)c3ccccc3)cc2)o1	-10.5%	
N#C/C(=C/c1ccc(Sc2nc3ccccc3[nH]2)o1)c1cccc(F)c1	-26.5%	
O=C(CSc1n[nH]c(-c2ccccn2)n1)Nc1cccc(Cl)c1		10 µM (active)
O=C1N/C(=N/N=C/c2ccccc2O)SC1Cc1ccc(F)cc1 (centres undefined)		14.1 µM (active)
O=C(c1ccco1)N1CCN(c2ncnc3scc(-c4cccs4)c23)CC1	-21.1%	
CCn1c2ccccc2c2cc(NC(=O)COC(=O)C3CCC(=O)N3)ccc21 (centres undefined)	-17.1% [at 57.5 µM]	
CCCC(=O)NC(c1ccco1)c1cc(Cl)c2cccnc2c1O (centres undefined)	9.21% [at 57.5 µM]	
O=C1c2cccc3cc([N+](=O)[O-])cc(c23)C(=O)N1CCN1CCCC1		1.58 µM (active)
C/C(=C\C(=O)c1ccc(Br)cc1)NNC(=O)c1ccc(O)cc1		12.6 µM (active)
Cc1c(N=C2C=CC(=O)c3ccccc32)c(=O)n(-c2ccccc2)n1C		28.2 µM (active)
CC(=O)N1CCN(c2ccc(Oc3ccc([N+](=O)[O-])c(C(F)(F)F)c3)cc2)CC1	-28.6% [at 57.5 µM]	
O=C(O)CSc1cc(NS(=O)(=O)c2cccc([N+](=O)[O-])c2)c2ccccc2c1O	-27.2%	
Cc1c(N/N=C(\C#N)C(=O)c2ccc(Cl)cc2)c(=O)n(-c2ccccc2)n1C		2.51 µM (active)
CN(CCOc1ccc(Br)cc1)CC(O)COc1ccc(C#N)cc1 (centres undefined)	19.3% [at 57.5 µM]	
COc1ccc(-c2nnc(NC(=O)c3ccc(S(=O)(=O)N4COCC4(C)C)cc3)o2)cc1	-19.2%	
Cc1cc(C)c(C(=O)N2CCCC(N3CCN(c4cccc(C(F)(F)F)c4)CC3)C2)o1 (centres undefined)	-20.6%	
O=C(N/N=C/c1cc([N+](=O)[O-])ccc1O)c1cccc2cc[nH]c12		7.94 µM (active)
O=[N+]([O-])c1ccc(O)c2ncccc12		10 µM (active)

SMILES	activity change, negative = cytotoxicity	Potency
Cc1ccc(CN(C)C(=O)CN2C(=O)NC(c3ccccc3)(c3ccccc3)C2=O)c(C)c1	-27.6%	
O=C(Cc1coc2cc3c(cc12)CCC3)OCC(=O)N1CCCC1=O	-19.4% [at 57.5 µM]	
CCOC(=O)c1cnc(-n2nc(C)cc2C)nc1NC1CCCC1	-7.03%	
COc1ccc(C)cc1NC(=O)CSc1ccc(-c2ccccn2)nn1		12.6 µM (active)
CC(C)C[C@H](NC(=O)c1[nH]cnc1C(=O)Nc1ccc(CNC(=O)OC(C)(C)C)cc1)C(=O)OCc1ccccc1	-11%	
O=C1C=C(Nc2ccccc2O)c2ccccc2C1=O		20 µM (active)
C=CCN(C(=O)CSc1nc2c(sc3ccccc32)c(=O)n1CCN(CC)CC)c1ccccc1		20 µM (active)
CC1CCC(CN2C(Nc3ccccc3)=NC[C@@H]2Cc2ccccc2)CC1 (some centres undefined)	-22.9% [at 57.5 µM]	
Cc1ccc(NC(=O)c2ccc(-c3nn(C)c(=O)c4ccccc34)cc2)cc1	-10.4% [at 57.5 µM]	
COc1ccc(C)cc1Nc1nc(C)nc2sc(C)cc12	-16.3%	
CCN(CC)c1ccc(C(=O)N/N=C/c2ccccc2OC(F)F)cc1	-26.8%	
CCN(c1ccccc1)S(=O)(=O)c1ccc(C(=O)N(CCCN(C)C)c2nc3c(C)cccc3s2)cc1		28.2 µM (active)
Cc1ccc(S(=O)(=O)N2CCc3ccccc3CC2)cc1	-8.1%	
CC(=O)c1cccc(-c2ccnc3c2CC(C(=O)Nc2ccc(F)c(Cl)c2)O3)c1 (centres undefined)	-24.2%	
O=C(Nc1cccc(S(=O)(=O)N2CCOCC2)c1)c1ccc2c(=O)n3c(nc2c1)CCCCC3	-20.1%	
C/C(=N\NC(=O)c1cc(-c2cccnc2)nc2ccccc12)c1ccc(O)cc1O	8.79% [at 57.5 µM]	
CC1(C(=O)NC2CCN(Cc3ccccc3)CC2)CCN1Cc1ccc2ccccc2c1 (centres undefined)	-17.7%	
COc1ccccc1-c1ccc2c(c1)C(C)(Cc1cccc(F)c1)C(=O)N2 (centres undefined)	-19.4% [at 57.5 µM]	
O=C(Oc1c(CN2CCOCC2)cc(Cl)c2cccnc12)c1ccccc1	-15.7%	
CC(=O)c1cc(CN2CCC(C(=O)Nc3cccc(-c4cscn4)c3)CC2)cs1	-11.1% [at 57.5 µM]	
CC(=O)N1c2ccc(S(=O)(=O)N3CCC(C(=O)N4CCN(c5ccc(Cl)cc5)CC4)CC3)cc2CC1C (centres undefined)	-27.4% [at 57.5 µM]	
O=C(NCc1ccco1)c1ccc(-c2cccc(Cl)c2)o1	-7.88% [at 57.5 µM]	
CCOC(=O)c1c(C)sc2c1N(C(=O)CN(CC)CC)c1cc(Cl)ccc1S2		15.8 µM (active)
NNc1ncnc2scc(-c3ccc(Cl)cc3)c12	-15% [at 57.5 µM]	
